The values below come from publication PMC5540273 (PLoS ONE, 2017).

Among the test systems are SNRK; SRC; SRMS; SRPK1; SRPK2; SRPK3; STK16; STK33; STK35.
Common to all, as to details: concentration: 1 μM,replicates: in singlicate; n = 1
The next assay has as its system T1, SNARK.
T1 construct: gene NUAK2
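Also: KINOMEscan kinase panel screen.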

Regarding `O=C(Nc1cccc(C(F)(F)F)c1)c1cccc(Oc2ccc3nccn3n2)c1`, the “%Inh” value in the assay with SNARK was 0%; with SNRK, 1%; in the assay with SRC, 17%; in the assay with SRMS, 0%; with SRPK1 it was 3%; in the assay on SRPK2 it was 0%. For the same compound, the “%Inh” value turned out to be 4% in the assay with SRPK3, 7% in the assay on STK16, 22% in the assay on STK33 and 8% in the assay with STK35.
For `Cn1ccc2ncnc(Oc3ccc(NC(=O)Nc4cnn(C(C)(C)C)c4)c(Cl)c3)c21`, the “%Inh” value with SNARK came out at 10%; with SNRK it was 0%; in the assay with SRC, 82%; with SRMS, 0%; in the assay with SRPK1 it was 74%; in the assay with SRPK2 it was 11%. For the same compound, the “%Inh” value in the assay with SRPK3 was 0%; in the assay on STK16 it was 16%; in the assay on STK33, 7%; in the assay on STK35, 0%.
Take `CCn1c(-c2nonc2N)nc2cncc(CNC3CCNCC3)c21.Cl` [SB-747651]: the “%Inh” value in the assay with SNARK is given as 13%; in the assay with SNRK it was 0%; with SRC, 0%; with SRMS it was 0%; in the assay with SRPK1 it was 23%; in the assay on SRPK2 it was 0%. Further, the “%Inh” value with SRPK3 is on record as 0%; in the assay with STK16 it was 15%; in the assay on STK33 it was 0%; with STK35, 0%.
Take `Cn1ccc2ncnc(Oc3ccc(NC(=O)Nc4cncc(C(F)(F)F)c4)c(Cl)c3)c21`: the “%Inh” value in the assay on SNARK is reported as 0%; in the assay on SNRK, 0%; with SRC, 5%; in the assay on SRMS it was 0%; with SRPK1, 73%; in the assay on SRPK2 it was 0%. In addition, the “%Inh” value amounted to 0% in the assay on SRPK3, 4% in the assay on STK16, 8% in the assay with STK33 and 0% in the assay with STK35.
Consider `O=C(NOCC1CC1)c1cc(Br)c(F)c(F)c1Nc1ccc(I)cc1Cl`, for which the “%Inh” value is 0% in the assay with SNARK; 0% with SNRK; 2% in the assay with SRC; 0% in the assay with SRMS; 0% in the assay on SRPK1; 0% in the assay with SRPK2. For the same compound, the “%Inh” value in the assay on SRPK3 came to 0%; in the assay with STK16, 20%; in the assay with STK33, 0%; with STK35 it was 0%.
On to `Cc1nnc(-c2ccc3occ(-c4ccc(S(C)=O)cc4)c3n2)o1` (centres unmarked), for which the “%Inh” value in the assay with SNARK, in the assay on SNRK, in the assay with SRC, in the assay on SRMS, in the assay on SRPK1 and in the assay on SRPK2 was 0% in each case. In addition, the “%Inh” value in the assay on SRPK3 is 0%; in the assay with STK16, 11%; with STK33, 0%; in the assay on STK35 it was 45%.
On to `CSc1nccc(-c2c(-c3ccc(F)cc3)ncn2CCCN2CCOCC2)n1.Cl` [SB-217146], for which the “%Inh” value was determined as 0% in the assay on SNARK; 1% with SNRK; 10% in the assay on SRC; 35% in the assay with SRMS; 0% with SRPK1; 0% in the assay on SRPK2. In addition, the “%Inh” value in the assay on SRPK3, in the assay with STK16, in the assay on STK33 and in the assay on STK35 was 0% in each case.
For the compound `Cc1ccn2nc(-c3ccc(F)cc3)c(-c3ccncc3)c2c1.Cl` [GW457859], the “%Inh” value with SNARK is 7%; in the assay on SNRK, 52%; in the assay with SRC it was 0%; in the assay with SRMS it was 0%; in the assay with SRPK1, 13%; in the assay with SRPK2, 68%. Besides, the “%Inh” value with SRPK3 is listed as 0%; in the assay on STK16 it was 1%; in the assay on STK33, 0%; in the assay on STK35 it was 0%.
Turning to `CN(c1ccc2c(c1)nc(NCc1ccc(F)cc1)n2C)c1ccnc(Nc2ccc(CS(C)(=O)=O)cc2)n1.Cl` [GW813244], the “%Inh” value with SNARK is on record as 0%; in the assay on SNRK it was 0%; with SRC it was 64%; with SRMS, 56%; in the assay on SRPK1, 41%; in the assay with SRPK2, 0%. The “%Inh” value is on record as 67% with SRPK3, 46% in the assay with STK16, 0% in the assay on STK33 and 15% in the assay on STK35.
In the case of `NC(=O)c1ccc(-c2cc3ncnc(SCC(=O)O)c3s2)cc1`, the “%Inh” value in the assay with SNARK, with SNRK, in the assay with SRC, with SRMS, with SRPK1 and in the assay with SRPK2 was 0% throughout. Further, the “%Inh” value in the assay on SRPK3 is 0%; in the assay on STK16, 54%; with STK33, 0%; in the assay on STK35, 0%.
For `CCN1CCN(CCCC(=O)Nc2n[nH]c3nc(-c4ccc(O)cc4)c(Br)cc23)CC1` [SB-731579], the “%Inh” value with SNARK, in the assay with SNRK, in the assay with SRC, in the assay on SRMS, with SRPK1 and in the assay with SRPK2 was 0% throughout. Further, the “%Inh” value with SRPK3 was determined as 13%; in the assay with STK16 it was 2%; with STK33, 0%; in the assay on STK35 it was 0%.
Regarding `COc1ccc(Nc2nccc(N3CCC(NC(=O)c4cccc(C#N)c4)C3)n2)cc1` (centres unmarked) [GSK1379730], the “%Inh” value is given as 0% in the assay with SNARK; 0% with SNRK; 19% in the assay with SRC; 0% with SRMS; 36% in the assay with SRPK1; 0% in the assay on SRPK2. Moreover, the “%Inh” value with SRPK3 came out at 0%; in the assay with STK16 it was 2%; in the assay with STK33, 10%; in the assay on STK35, 0%.
As to `N#Cc1cccc(C(=O)NC2CCN(c3ccnc(Nc4ccc(F)cc4)n3)C2)c1` (centres unmarked) [GSK1379708], the “%Inh” value in the assay on SNARK amounted to 0%; in the assay with SNRK it was 0%; with SRC, 5%; with SRMS, 0%; in the assay on SRPK1 it was 40%; with SRPK2, 0%. In addition, the “%Inh” value turned out to be 0% in the assay with SRPK3, 12% in the assay on STK16, 0% with STK33 and 0% in the assay on STK35.
With `NC(=O)Nc1sc(-c2ccc(F)cc2)cc1C(N)=O` [GW789449], the “%Inh” value with SNARK is listed as 75%; with SNRK, 6%; in the assay on SRC, 55%; in the assay with SRMS, 18%; in the assay with SRPK1 it was 81%; in the assay on SRPK2, 35%. The “%Inh” value in the assay on SRPK3 is recorded as 90.6%; with STK16, 26%; with STK33, 0%; in the assay on STK35, 0%.
In the case of `COc1cccc(C2=C(Nc3cccc(Cl)c3)C(=O)NC2=O)c1` [SB-341556], the “%Inh” value in the assay with SNARK is given as 47%; in the assay on SNRK, 9%; with SRC it was 0%; in the assay on SRMS it was 0%; in the assay on SRPK1, 42%; with SRPK2, 0%. The “%Inh” value is 24% in the assay with SRPK3, 14% with STK16, 0% in the assay on STK33 and 94.9% with STK35.
In the case of `CN(c1ccccc1CNc1nc(Nc2ccc3c(c2)CC(=O)N3)ncc1C(F)(F)F)S(C)(=O)=O`, the “%Inh” value amounted to 93.4% in the assay on SNARK; 0% in the assay with SNRK; 70% in the assay with SRC; 0% in the assay on SRMS; 46% in the assay with SRPK1; 0% in the assay with SRPK2. Moreover, the “%Inh” value was found to be 39% in the assay on SRPK3, 99.9% in the assay on STK16, 68% in the assay with STK33 and 0% in the assay with STK35.
As to `c1ccc(Oc2ccc(Nc3ccnc4ccc(-c5ccccn5)cc34)cc2)cc1` [GW407034], the “%Inh” value with SNARK is listed as 0%; with SNRK it was 0%; in the assay with SRC, 17%; with SRMS, 94.9%; in the assay with SRPK1, 0%; with SRPK2 it was 0%. Also, the “%Inh” value amounted to 17% in the assay with SRPK3, 0% in the assay on STK16, 0% with STK33 and 31% in the assay on STK35.
